Results taken from PubChem BioAssay AID1159580 (chemical genetic matrix, 2015).
Several values for one entry are separate records, joined by “and”; a condition that tells them apart may be missing. Identical values can stand only once. Hit rate of the full screen: of about 5,500 compounds, about 2,000 (36%) were called active. Not shown: some 18% with an inconclusive outcome. No stated cut-off is given here; in the data, active means normalized growth mostly below about 0.91 (no sharp cut-off); inconclusive means no clear call, values can overlap the other calls; inactive means mostly above about 0.92. Some of the results follow.

Assay: chemical genetic growth profiling, strain panel (AID 1159580);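 further: tested at 20 µM; growth read once vehicle control cultures reached saturation at 30 °C; 1 = growth at the plate median or of vehicle wells; lower values mean less growth of the strain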
Conditions: S. cerevisiae deletion strains, growth OD

Measured: normalized growth

C=CC(C1=CC(=O)C=CC1=O)c1ccccc1 (stereo unspecified)
inactive: locus YAL021C, strain ccr4, hits give low values 1.01 | locus YAL026C, strain drs2, hits give low values 0.983 | locus YAL030W, strain snc1, hits give low values 1 | locus YBL061C, strain skt5, hits give low values 1 | locus YBR009C, strain hhf1, hits give low values 0.995 | locus YBR021W, strain FUR4, hits give low values 0.982 | locus YBR023C, strain chs3, hits give low values 1.01 | locus YBR171W, strain sec66, hits give low values 1.02 | locus YBR229C, strain ROT2, hits give low values 0.974 | locus YBR231C, strain swc5, hits give low values 1.01 | locus YBR279W, strain paf1, hits give low values 0.993 | locus YCL011C, strain gbp2, hits give low values 1.01 | locus YCL016C, strain dcc1, hits give low values 0.994 | locus YCL029C, strain bik1, hits give low values 1 | locus YCL061C, strain MRC1, hits give low values 0.993 | locus YCL069W, strain vba3, hits give low values 1 | locus YCR088W, strain abp1, hits give low values 1.01 | locus YDL005C, strain med2, hits give low values 1.01 | locus YDL035C, strain GPR1, hits give low values 0.937 | locus YDL040C, strain nat1, hits give low values 0.989 | locus YDL074C, strain BRE1, hits give low values 0.916 | locus YDL101C, strain DUN1, hits give low values 0.96 | locus YDL185W, strain tfp1, hits give low values 0.994 | locus YDL192W, strain arf1, hits give low values 0.956 | locus YDR001C, strain nth1, hits give low values 1.01 | locus YDR069C, strain doa4, hits give low values 1.01 | locus YDR101C, strain arx1, hits give low values 0.977 | locus YDR137W, strain rgp1, hits give low values 0.961 | locus YDR159W, strain sac3, hits give low values 1.03 | locus YDR195W, strain ref2 1.01 | locus YDR297W, strain sur2, hits give low values 0.996 | locus YDR318W, strain mcm21, hits give low values 0.953 | locus YDR334W, strain swr1, hits give low values 1.01 | locus YDR335W, strain msn5, hits give low values 0.999 | locus YDR388W, hits give low values 0.991 | locus YDR392W, strain spt3, hits give low values 0.917 | locus YDR502C, strain sam2, hits give low values 0.95 | locus YEL003W, strain gim4, hits give low values 0.982 | locus YEL037C, strain rad23, hits give low values 1.01 | locus YEL061C, strain CIN8 (second series), hits give low values 1.01 | locus YEL061C, strain CIN8, hits give low values 0.974 | locus YER015W, strain faa2, hits give low values 0.996 | locus YER016W, strain bim1, hits give low values 1 | locus YER110C, hits give low values 0.98 | locus YER111C, strain swi4, hits give low values 1 | locus YER155C, strain BEM2 (second series), hits give low values 0.895 | locus YER155C, strain BEM2, hits give low values 1.01 | locus YER167W, strain BCK2, hits give low values 0.947 | locus YFR010W, strain ubp6, hits give low values 1 | locus YGL078C, strain dbp3, hits give low values 0.995 | locus YGL167C, strain pmr1, hits give low values 1.01 | locus YGL173C, strain kem1, hits give low values 1 | locus YGL227W, strain vid30, hits give low values 1.01 | locus YGL240W, strain doc1, hits give low values 0.964 | locus YGL248W, strain PDE1, hits give low values 0.907 | locus YGL253W, strain hxk2, hits give low values 1.02 | locus YGR135W, strain pre9, hits give low values 0.931 | locus YGR252W, strain gcn5, hits give low values 0.952 | locus YHR013C, strain ard1, hits give low values 1.04 | locus YHR027C, strain rpn1, hits give low values 1.01 | locus YHR030C, strain SLT2, hits give low values 0.984 and 1.06 | locus YHR079C, strain IRE1 (second series), hits give low values 0.98 | locus YHR079C, strain IRE1, hits give low values 1.02 | locus YHR094C, strain hxt1, hits give low values 0.993 | locus YHR129C, strain ARP1, hits give low values 0.957 | locus YHR142W, strain chs7, hits give low values 1.01 | locus YHR200W, strain rpn10, hits give low values 0.963 | locus YIL066C, strain RNR3, hits give low values 0.875 | locus YIL073C, strain SPO22, hits give low values 0.916 | locus YIL125W, strain kgd1, hits give low values 0.998 | locus YIR030C, strain dcg1, hits give low values 0.972 | locus YJL092W, strain hpr5, hits give low values 1.01 | locus YJL095W, strain BCK1 (second series), hits give low values 1.01 | locus YJL095W, strain BCK1, hits give low values 0.891 and 1.06 | locus YJL115W, strain asf1, hits give low values 1.01 | locus YJL129C, strain trk1, hits give low values 1.04 | locus YJL134W, strain LCB3, hits give low values 0.99 | locus YJL154C, strain vps35, hits give low values 0.997 | locus YJL164C, strain tpk1, hits give low values 0.984 | locus YJL166W, strain qcr8, hits give low values 0.991 | locus YJL168C, strain set2, hits give low values 0.992 | locus YJL187C, strain SWE1 (second series), hits give low values 0.937 | locus YJL187C, strain SWE1, hits give low values 1 | locus YJR043C, strain POL32, hits give low values 0.889 | locus YJR066W, strain TOR1, hits give low values 1 | locus YJR075W, strain HOC1, hits give low values 0.929 | locus YKL009W, strain mrt4, hits give low values 0.956 | locus YKL068W, hits give low values 1.05 | locus YKL085W, strain MDH1 (second series), hits give low values 0.978 | locus YKL085W, strain MDH1, hits give low values 0.978 | locus YKL160W, strain elf1, hits give low values 0.987 | locus YKR026C, strain gcn3, hits give low values 1.01 | locus YKR091W, strain srl3, hits give low values 1.01 | locus YLL001W, strain dnm1, hits give low values 0.978 | locus YLL026W, hits give low values 1 | locus YLL041C, strain sdh2, hits give low values 1.01 | locus YLR027C, strain aat2, hits give low values 1.01 | locus YLR058C, strain SHM2, hits give low values 0.958 | locus YLR102C, strain apc9, hits give low values 0.978 | locus YLR113W, strain HOG1, hits give low values 1.02 | locus YLR221C, strain rsa3, hits give low values 0.992 | locus YLR258W, strain gsy2, hits give low values 1.01 | locus YLR262C, strain YPT6 (second series), hits give low values 0.969 | locus YLR268W, strain sec22, hits give low values 0.925 | locus YLR320W, strain mms22, hits give low values 0.983 | locus YLR342W, strain FKS1 (second series), hits give low values 0.794 | locus YLR342W, strain FKS1, hits give low values 1.02 | locus YLR357W, strain rsc2, hits give low values 0.988 | locus YLR370C, strain arc18, hits give low values 1.01 | locus YLR371W, strain rom2, hits give low values 0.973 | locus YLR384C, strain iki3, hits give low values 1.01 | locus YML016C, strain PPZ1, hits give low values 0.976 | locus YML032C, strain rad52, hits give low values 0.965 | locus YML120C, strain ndi1, hits give low values 0.998 | locus YML124C, strain tub3, hits give low values 0.971 | locus YMR058W, strain fet3, hits give low values 1 | locus YMR078C, strain ctf18, hits give low values 0.963 | locus YMR125W, strain sto1, hits give low values 1.02 | locus YMR129W, hits give low values 1 | locus YMR205C, strain PFK2, hits give low values 0.997 | locus YMR223W, strain ubp8, hits give low values 0.971 | locus YMR231W, strain pep5, hits give low values 0.986 | locus YMR263W, strain SAP30, hits give low values 0.966 | locus YMR307W, strain GAS1, hits give low values 0.966 | locus YNL067W, strain RPL9B, hits give low values 0.943 | locus YNL071W, strain lat1, hits give low values 1.01 | locus YNL153C, strain GIM3, hits give low values 0.93 | locus YNL183C, strain NPR1, hits give low values 0.975 | locus YNL209W, strain ssb2, hits give low values 0.996 | locus YNL248C, strain rpa49, hits give low values 0.986 | locus YNL250W, strain rad50, hits give low values 1 | locus YNL271C, strain bni1, hits give low values 0.979 | locus YNL298W, strain CLA4, hits give low values 0.982 | locus YNL322C, strain KRE1 (second series), hits give low values 1.01 | locus YNL322C, strain KRE1, hits give low values 0.945 | locus YNR049C, strain mso1, hits give low values 1.02 | locus YNR052C, strain pop2, hits give low values 0.997 | locus YOL012C, strain htz1 0.678 | locus YOL147C, strain pex11, hits give low values 0.975 | locus YOR001W, strain rrp6, hits give low values 0.997 | locus YOR061W, strain CKA2, hits give low values 0.978 | locus YOR069W, strain VPS5, hits give low values 0.982 | locus YOR070C, strain gyp1, hits give low values 0.981 | locus YOR080W, strain dia2, hits give low values 1 | locus YOR083W, strain WHI5, hits give low values 0.981 | locus YOR106W, strain vam3, hits give low values 0.981 | locus YOR136W, strain idh2, hits give low values 1 | locus YOR144C, strain elg1, hits give low values 0.975 | locus YOR231W, strain MKK1, hits give low values 1.04 | locus YOR265W, strain rbl2, hits give low values 1.02 | locus YOR270C, strain vph1, hits give low values 0.973 | locus YOR290C, strain snf2, hits give low values 0.962 | locus YOR316C, strain cot1, hits give low values 0.993 | locus YPL051W, strain arl3, hits give low values 0.978 | locus YPL078C, strain atp4, hits give low values 0.968 | locus YPL106C, strain sse1, hits give low values 1.02 | locus YPL240C, strain hsp82, hits give low values 1 | locus YPL256C, strain CLN2, hits give low values 1.05 | locus YPR119W, strain clb2, hits give low values 0.975 | locus YPR141C, strain kar3, hits give low values 0.991 | locus YPR167C, strain met16, hits give low values 0.963 | strain wtn01, hits give low values 0.931
active: locus YDL134C, strain PPH21, hits give low values 0.863 | locus YDR162C, strain NBP2, hits give low values 0.778 | locus YGL086W, strain mad1, hits give low values 0.927 | locus YGR078C, strain PAC10, hits give low values 0.805 | locus YGR229C, strain SMI1, hits give low values 0.722 | locus YKR001C, strain vps1, hits give low values 0.887 | locus YLR039C, strain RIC1, hits give low values 0.64 | locus YLR262C, strain YPT6, hits give low values 0.551 | locus YLR330W, strain CHS5, hits give low values 0.882 | locus YLR418C, strain cdc73, hits give low values 0.823 | locus YNL233W, strain BNI4, hits give low values 0.815 | locus YNL307C, strain MCK1, hits give low values 0.674 | locus YOR184W, strain ser1, hits give low values 0.811 | locus YPR163C, strain tif3, hits give low values 0.849
